Assay [1] in a line: qHTS Assay for Identifying Gametocytocidal Compounds (AID 743244).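 Note: actives lower the fluorescent signal which means gametocytes are killed.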 The conditions noted are these: P. falciparum 3D7 stage III-V gametocytes, alamarBlue, 72 h; max response: active compounds read low. The method in brief: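 Stage III–V gametocytes of P. falciparum 3D7 were seeded at 20,000 cells/well onto pre-dispensed compounds. After 72 h, 37 °C, 5% CO2, alamarBlue was added for another 24 h.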

A short description of assay [2]: qHTS assay to identify small molecule inhibitors of chordoma cells - UCH-1 (AID 1259355). Note: nearly all actives have a fitted effect of over 55% in size. In short, it runs like this:
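Screening used approved and investigational drugs in 15-point titration against 800 seeded cells per well. A fixed combination of auranofin with camptothecin, doxorubicin, rubitecan and topotecan followed compound addition, and growth was scored by CellTiter-Glo after 48hr.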

Assay [3] can be described thus: qHTS assay to identify small molecule inhibitors of chordoma cells - UCH-2 (AID 1259356). Note: series mostly up to about 46 µM.
Assay [4] can be described thus: P-glycoprotein substrates identified in KB-8-5-11 adenocarcinoma cell line, qHTS therapeutic library screen (AID 1346987). Note: nearly all actives have a fitted effect of over 65% in size. Note: potency is the fitted concentration of half-maximal effect. To be noted: outcome: dose series up to 44.5 µM unless noted. In short, it runs like this: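 Human cervical adenocarcinoma KB-8-5-11 cells, selected in colchicine to over-express P-gp and assayed without it, were exposed for 72 h to titrated compounds. An ATP-based luminescent viability signal gave AC50.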

SMILES strings stand for the structures. Values joined by “and” are separate entries in the source; they are usually repeats but may differ in a detail not shown here. Equal entries are not always repeated. Records with an inconclusive call do not appear. Unmarked numbers belong to inactive results. Active and inactive are the calls of the source. Calls come from the whole dose curve; as a rule, active = well fitted curve in the direction sought with a large enough effect; inconclusive = small, poorly fitted or top-dose-only effect, or another doubt; inactive = no such curve, though single readings can be large; an effect the other way counts as inactive or inconclusive. *1 amine or outer side, *2 acyl side, *3 side chain or, on linkers, in order; H or OH if unused. Where a SMILES comes first, the peptide text is derived from it. Bridges are numbered along the chain shown (N, C = ends). [ ]: non-standard residue; d: D form. The star is where a group is joined. X5 = NC1=N[C@@H]([C@H](N[*:1])C(=O)[*:2])C[C@H](O)N1; ΔAla(Z-3-ureido) = NC(=O)N/C=C(\N)C(=O)O; β3hOrn = NCCC[C@H](N)CC(=O)*; Dap = NC[C@H](N)C(=O)O
% is set by controls: 0 for no effect and ±100 for the full control effect.

As to `CCC(C(=O)NC(N)=O)c1ccccc1` (stereo unspecified), the max response in assay [1] was 7.61%. The Potency entry in assay [2], in assay [3] and in assay [4] was “inactive” each time.
Turning to `CC[C@H]1OC(=O)C[C@@H](O)[C@H](C)[C@@H](O[C@@H]2O[C@H](C)[C@@H](O[C@H]3C[C@@](C)(O)[C@@H](O)[C@H](C)O3)[C@H](N(C)C)[C@H]2O)[C@@H](CC=O)C[C@@H](C)C(=O)/C=C/C(C)=C/[C@@H]1CO[C@@H]1O[C@H](C)[C@@H](O)[C@@H](OC)[C@H]1OC`, the max response in assay [1] is 19.1% and -3.87%. Also, the Potency entry in assay [2], in assay [3] and in assay [4] was “inactive” throughout.
As for `NCCC[C@H](N)CC(=O)N[C@H]1CNC(=O)[C@H]([C@H]2C[C@H](O)NC(N)=N2)NC(=O)/C(=C/NC(N)=O)NC(=O)[C@H](CO)NC(=O)[C@H](CO)NC1=O` (β3hOrn-[Dap]SS[ΔAla(Z-3-ureido)][X5]; lactam 1-C), the max response in assay [1] is 13.7%. Besides, the Potency entry in assay [2], in assay [3] and in assay [4] was “inactive” throughout.
Consider `CCCCC(=O)O[C@H]1CC[C@H]2[C@@H]3CCc4cc(O)ccc4[C@H]3CC[C@]12C`, for which, in assay [1], the max response was -1.51%. The Potency result in assay [2] and in assay [3] was “inactive” in each case. For the same molecule, in assay [4], the Potency was 14.6 µM (active).
Take `Nc1nc2c(c(=O)[nH]1)N(C=O)C(CNc1ccc(C(=O)N[C@@H](CCC(=O)O)C(=O)O)cc1)CN2` (stereo partly specified): the max response in assay [1] is 8.32%. For the same molecule, the Potency entry in assay [2], in assay [3] and in assay [4] was “inactive” in each case.
As for `Cc1cccc(C)c1Nc1ncccc1C(=O)O`, in assay [1], the max response is 11.3%. The Potency entry in assay [2], in assay [3] and in assay [4] was “inactive” in each case.
On to `CC/C=C\C/C=C\C/C=C\C/C=C\C/C=C\CCCC(=O)O`, for which the max response in assay [1] was -4.05%. For the same molecule, the Potency entry in assay [2], in assay [3] and in assay [4] was “inactive” throughout.
`CC(=O)Nc1c(I)c(C(=O)O)c(I)c(N(C)C(C)=O)c1I`: in assay [1], the max response is -0.708%. In addition, the Potency entry in assay [2], in assay [3] and in assay [4] was “inactive” throughout.
As for `CN1CCC(OC(=O)C(Oc2ccc(Cl)cc2)Oc2ccc(Cl)cc2)CC1`, the max response in assay [1] is 32.5%. The Potency result in assay [2], in assay [3] and in assay [4] was “inactive” each time.
In the case of `Oc1cc(O)cc(O)c1`, the max response in assay [1] was 16.3%. Moreover, the Potency entry in assay [2], in assay [3] and in assay [4] was “inactive” in each case.
For `CCOC(=O)Cc1ccc(-c2ccccc2)cc1`, the max response in assay [1] was -12.4%. The Potency entry in assay [2], in assay [3] and in assay [4] was “inactive” in each case.
As for `FC(F)(F)COCC(F)(F)F`, the max response in assay [1] was 3.82%. For the same molecule, the Potency result in assay [2], in assay [3] and in assay [4] was “inactive” in each case.
Consider `CN1C(=O)OC(C)(C)C1=O`, for which, in assay [1], the max response was 8.47%. For the same molecule, the Potency entry in assay [2], in assay [3] and in assay [4] was “inactive” each time.
Regarding `CCOc1ccc(S(=O)(=O)O)c2cccnc12`, in assay [1], the max response is 1.62%. The Potency entry in assay [2], in assay [3] and in assay [4] was “inactive” throughout.
On to `O=[N+]([O-])O[C@@H]1CO[C@H]2[C@@H]1OC[C@@H]2O`, for which the max response in assay [1] is 5.11%. Besides, the Potency result in assay [2], in assay [3] and in assay [4] was “inactive” in each case.
`NC(=O)Oc1ccc(Cc2ccccc2)cc1`: the max response in assay [1] is -7.34%. Further, the Potency result in assay [2], in assay [3] and in assay [4] was “inactive” each time.
Regarding `CCCCCCCCCCCC(=O)OC[C@@H](O)C1OC[C@H](O)[C@H]1O` (stereo partly specified), in assay [1], the max response was -8.97%. For the same molecule, the Potency result in assay [2], in assay [3] and in assay [4] was “inactive” throughout.
Consider `CC1(C)[C@H]2CC[C@]1(C)[C@H](O)C2`, for which the max response in assay [1] is 0.139%. For the same molecule, the Potency result in assay [2], in assay [3] and in assay [4] was “inactive” in each case.
As for `C=N[C@@H](C(=O)N[C@@H]1C(=O)N2[C@@H]1SC(C)(C)[C@@H]2C(=O)O)c1ccccc1`, the max response in assay [1] is -0.476%. For the same molecule, the Potency result in assay [2], in assay [3] and in assay [4] was “inactive” throughout.
For the molecule `O=C(O)c1ccc(OCCn2ccnc2)cc1`, the max response in assay [1] was 0.359%. Moreover, the Potency result in assay [2], in assay [3] and in assay [4] was “inactive” in each case.
As for `O=C(/C=C/c1cccc(F)c1)NC1CC1`, the max response in assay [1] is -1.6%. The Potency entry in assay [2], in assay [3] and in assay [4] was “inactive” throughout.
In the case of `O=S(=O)(O)CC(S)CS` (stereo unspecified), in assay [1], the max response was 3.76%. The Potency entry in assay [2], in assay [3] and in assay [4] was “inactive” in each case.
Take `O[C@@H]([C@H](O)[C@H](O)CBr)[C@H](O)CBr`: the max response in assay [1] is -5.26%. Further, the Potency entry in assay [2], in assay [3] and in assay [4] was “inactive” in each case.
Take `O=C(O)C1=C(CSc2nnnn2CS(=O)(=O)O)CS[C@@H]2[C@H](NC(=O)[C@H](O)c3ccccc3)C(=O)N12`: in assay [1], the max response is -5.8%. Moreover, the Potency entry in assay [2], in assay [3] and in assay [4] was “inactive” throughout.
Regarding `CC[C@@H]1/C=C(\C)C[C@H](C)C[C@H](OC)[C@H]2O[C@@](O)(C(=O)C(=O)N3CCCC[C@H]3C(=O)O[C@H](/C(C)=C/[C@@H]3CC[C@@H](Cl)[C@H](OC)C3)[C@H](C)[C@@H](O)CC1=O)[C@H](C)C[C@@H]2OC`, in assay [1], the max response was -7.71%. Further, the Potency entry in assay [2], in assay [3] and in assay [4] was “inactive” each time.
`COc1c(O[C@@H]2O[C@H](CO)[C@@H](O)[C@H](O)[C@H]2O)cc2c(c1OC)-c1ccc(SC)c(=O)cc1[C@@H](NC(C)=O)CC2`: in assay [1], the max response is 22%. The Potency result in assay [2], in assay [3] and in assay [4] was “inactive” throughout.
On to `CN(Cc1ccccc1)Cc1ccccc1`, for which, in assay [1], the max response is 1.68%. Further, the Potency result in assay [2], in assay [3] and in assay [4] was “inactive” each time.
In the case of `O=C(CO)[C@@H](O)[C@H](O)[C@@H](O)C(=O)O`, in assay [1], the max response was 23.9%. Besides, the Potency entry in assay [2], in assay [3] and in assay [4] was “inactive” each time.
With `COc1ccc(C(=O)CCC(=O)O)c2ccccc12`, in assay [1], the max response was -11.7%. Moreover, the Potency entry in assay [2], in assay [3] and in assay [4] was “inactive” each time.
